The nature of assay [1]: qHTS assay to identify small molecule agonists of the NFkB signaling pathway - cell viability counter screen (AID 1159515; calls by dose curve; note: % is set by controls: 0 for no effect and ±100 for the full control effect; nearly all actives have a fitted effect of over 55% in size). In outline: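 Cells are seeded (2,000 NFkB-bla ME-180 per well), rested overnight, and dosed with DMSO-dissolved compounds for 5 hr at 37 C. Viability is then read by CellTiter-Glo luminescence after 30 min at room temperature.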
On the technique in general: In qHTS, concentration-response curves come from the screen itself.

Assay [2] in a line: qHTS assay to identify small molecule agonists of the endoplasmic reticulum stress response signaling pathway (AID 1159516; active = well fitted activation curve with a large enough effect in the signal ratio in the repeat runs, not every such curve was filed as active; the % refers to the signal ratio; note: % is set by controls: 0 for no effect and ±100 for the full control effect). In short, it runs like this:
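Cells are seeded at 1,500 per well and incubated overnight. Compounds in DMSO are added for 5 hr at 37 C, then beta-lactamase FRET substrate for 2 hr at room temperature, and fluorescence at 460 and 530 nm is measured.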

Assay [3] is described as follows: qHTS assay to identify small molecule agonists of the endoplasmic reticulum stress response signaling pathway - cell viability counter screen (AID 1159517; calls by dose curve;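 note: HeLa cells carrying an ER stress response element beta-lactamase reporter; % is set by controls: 0 for no effect and ±100 for the full control effect; nearly all actives have a fitted effect of over 50% in size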). In outline:
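ESRE-bla HeLa cells (1,500/well) were plated overnight at 37 C and exposed to compounds for 5 hr. After the 2 hr beta-lactamase substrate read, CellTiter-Glo went into the same wells, and luminescence was read after 30 min at room temperature.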

A short description of assay [4]: qHTS assay to identify small molecule agonists of the AP-1 signaling pathway - cell viability counter screen (AID 1159525; calls by dose curve; note: nearly all actives have a fitted effect of over 55% in size; note: potency is the fitted concentration of half-maximal effect). In outline: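 Intracellular ATP by Cell Titer Glo luminescence (30 min, RT) in the same ME-180 AP-1-bla wells after the 5 h compound exposure at 37 °C. Normalised to tetra n-octyl ammonium bromide and DMSO controls.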
A short description of assay [5]: qHTS assay to identify small molecule antagonists of the retinoid acid receptor (RAR) signaling pathway - cell viability counter screen (AID 1159551). Note: % is set by controls: 0 for no effect and ±100 for the full control effect; nearly all actives have a fitted effect of over 35% in size. In short, it runs like this: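 Cells (C3RL4) are plated, incubated overnight, dosed with compound in DMSO, then given retinol at 1 uM final. After 6 h at 37 C, CellTiter-Glo is added and luminescence read following 30 min at room temperature.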

Assay [6] is described as follows: qHTS assay to identify small molecule agonists of the retinoic acid receptor (RAR) signaling pathway (AID 1159553). Note: % is set by controls: 0 for no effect and ±100 for the full control effect. The note with it: C3RL4 RARE luciferase reporter, agonist, 6 h; activation: at 73.3 µM (top of the series) unless noted. In outline:
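Seed C3RL4 reporter cells at 1,000 per well and incubate overnight at 37 C. Add compounds in DMSO, incubate 6 hr. Add luciferase reagent, wait 30 min at room temperature, read luminescence.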

Assay [7] is described as follows: qHTS assay to identify small molecule antagonists of the estrogen related receptor (ERR) signaling pathway - cell viability counter screen (AID 1224818). Note: % is set by controls: 0 for no effect and ±100 for the full control effect. In outline:
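ERR cells, 2,000/well; 6 h settle at 37 C/5% CO2; compound pin transfer (DMSO); 17.5 h at 37 C; CellTiter-Fluor, 30 min, fluorescence read.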

Assay [8] is described as follows: qHTS assay to identify small molecule antagonists of the estrogen related receptor (ERR) signaling pathway (AID 1224819;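 note: luminescence from an ERR-driven luciferase reporter measured with One-Glo reagent; % is set by controls: 0 for no effect and ±100 for the full control effect; nearly all actives have a fitted effect of over 50% in size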). In outline: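 qHTS in ERR cells, 2,000/well, 1536 format. Cpd (DMSO) added after 6 h settle, 18 h 37 C. One-Glo luminescence, 30 min RT.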
Assay [9] can be described thus: qHTS assay to identify small molecule agonists of the estrogen related receptor (ERR) signaling pathway (AID 1224820). Note: % is set by controls: 0 for no effect and ±100 for the full control effect. In short, it runs like this: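 An ERR cell line provided by NTP was seeded at 2,000 cells per well and allowed to settle for 6 h before compounds in DMSO were added. After 18 h at 37 C, luciferase activity was measured by One-Glo luminescence.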
The test system of assay [10] is estrogen-related receptor alpha (ERRalpha) with PGC-1alpha coactivator, human. The assay is described as follows: qHTS assay to identify small molecule antagonists of the estrogen related receptor signaling pathway with the pleiotropic PPARgamma coactivator (PGC) (AID 1224821; calls by dose curve;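 note: % is set by controls: 0 for no effect and ±100 for the full control effect; lower luminescence signal means antagonism of PGC/ERR signalling; nearly all actives have a fitted effect of over 50% in size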). In short, it runs like this:
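A PGC/ERR cell line supplied by NTP is seeded, allowed 6 h at 37 C, and treated with test compounds in DMSO for 18 h. Signal is then measured as luciferase luminescence using One-Glo.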

Assay [11] is described as follows: qHTS assay to identify small molecule antagonists of the estrogen related receptor signaling pathway with the pleiotropic PPARgamma coactivator (PGC) cell viability counter screen (AID 1224822). In outline:
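Multiplexed viability counter screen run in PGC/ERR cells treated with compounds for 17.5 h at 37 C; live-cell protease signal measured by CellTiter-Fluor fluorescence.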

Assay [12] in a line: qHTS assay to identify small molecule agonists of the estrogen related receptor signaling pathway with the pleiotropic PPARgamma coactivator (PGC) (AID 1224823). Note: % is set by controls: 0 for no effect and ±100 for the full control effect. In outline:
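Compounds dissolved in DMSO are added by pin tool to PGC/ERR cells that have settled for 6 h, and incubation continues 18 h at 37 C. Reporter output is measured as One-Glo luminescence.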

The target in assay [13] is Nuclear receptor ROR-gamma (Homo sapiens) (UniProt P51449). The assay is described as follows: qHTS assay to identify small molecule antagonists of the retinoid-related orphan receptor gamma (ROR-gamma) signaling pathway (AID 1159521;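 note: CHO cells with doxycycline inducible ROR-gamma driving an RORE luciferase reporter; top concentration of the series differs between compounds; % is set by controls: 0 for no effect and ±100 for the full control effect; nearly all actives have a fitted effect of over 50% in size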). In short, it runs like this:
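Tet-on ROR-gamma CHO cells with ROR response element-luciferase reporter; compounds added 2 hr before 1 uM doxycycline induction, then 16 hr at 37 C. Antagonism scored as decreased ONE-Glo luminescence.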

A short description of assay [14]: qHTS assay to identify small molecule agonists of the RXR signaling pathway - cell viability counter screen (AID 1159529). Note: nearly all actives have a fitted effect of over 50% in size. Note: potency is the fitted concentration of half-maximal effect. In outline:
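RXR-alpha-UAS-bla HEK 293T cells in medium with 2% charcoal-stripped FBS were pre-incubated 5 hr, then compound-treated 16 hr at 37 C. Viability was read by CellTiter-Glo luminescence in the same wells as the beta-lactamase assay, with tetraoctyl ammonium bromide as positive control.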

The nature of assay [15]: qHTS assay to identify small molecule antagonists of the retinoic acid receptor (RAR) signaling pathway (AID 1159552; note: nearly all actives have a fitted effect of over 50% in size; note: potency is the fitted concentration of half-maximal effect). In short, it runs like this: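 Retinol signaling pathway inhibitors screened in C3RL4 RARE-luciferase reporter cells seeded overnight at 37 C, then compounds added with 1 uM (final) retinol as pathway substrate. After 6 hr at 37 C, luciferase luminescence read after 30 min at room temperature.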

Assay [16] in a line: qHTS assay to identify small molecule antagonists of the vitamin D receptor (VDR) signaling pathway - cell viability counter screen (AID 743225). In outline:
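VDR-UAS-bla HEK 293T cells were plated and incubated 4 h at 37C, then dosed with compound plus 3 nM (final) 1-alpha,25-dihydroxyvitamin D3 for 16 h. After the 2 h beta-lactamase read, viability in the same wells was read as CellTiter-Glo luminescence after 30 min at room temperature.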

Assay [17] can be described thus: qHTS assay to identify small molecule agonists of the vitamin D receptor (VDR) signaling pathway - cell viability counter screen (AID 743224). Note: nearly all actives have a fitted effect of over 50% in size. Note: potency is the fitted concentration of half-maximal effect. In short, it runs like this:
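Cells: VDR-bla, 2,000/well, settled 4 h. Treatment: compounds in DMSO, 16 h, 37C/5% CO2. Readout: CellTiter-Glo luminescence after 30 min RT.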

A short description of assay [18]: qHTS assay to identify small molecule agonists of the AP-1 signaling pathway (AID 1159526; calls by dose curve; note: % is set by controls: 0 for no effect and ±100 for the full control effect).
Assay [19] in a line: qHTS assay to identify small molecule antagonists of the retinoid-related orphan receptor gamma (ROR-gamma) signaling pathway - cell viability counter screen (AID 1159520). In outline: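 Cytotoxicity was read from cellular ATP (CellTiter-Glo luminescence) after 16 hr at 37 C with 1 uM doxycycline induction. The inducer was added 2 hr after compound transfer to Tet-on ROR gamma CHO cells.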

The target in assay [20] is Retinoic acid receptor RXR-alpha (Homo sapiens) (UniProt P19793). Nature of the assay: qHTS assay to identify small molecule agonists of the RXR signaling pathway (AID 1159527; calls by dose curve; note: % is set by controls: 0 for no effect and ±100 for the full control effect; nearly all actives have a fitted effect of over 35% in size). In short, it runs like this:
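GeneBLAzer RXR-alpha-UAS-bla HEK 293T cells in 2% charcoal-stripped FBS medium were exposed to compounds for 16 hr at 37 C in agonist mode. Beta-lactamase reporter read as 460/530 nm FRET ratio after 2 hr substrate loading.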

Results filed as inconclusive are left out. A number with no mark means an inactive call. Active and inactive are the calls of the source. Unless noted, calls come from the whole dose curve; as a rule, active = well fitted curve in the direction sought with a large enough effect in the repeat runs; inconclusive = weak or mixed curves; inactive = no such curve, though single readings can be large; an effect the other way counts as inactive or inconclusive.

Retinoic acid receptor RXR-alpha (Homo sapiens), sequence (P19793 whole entry, looked up): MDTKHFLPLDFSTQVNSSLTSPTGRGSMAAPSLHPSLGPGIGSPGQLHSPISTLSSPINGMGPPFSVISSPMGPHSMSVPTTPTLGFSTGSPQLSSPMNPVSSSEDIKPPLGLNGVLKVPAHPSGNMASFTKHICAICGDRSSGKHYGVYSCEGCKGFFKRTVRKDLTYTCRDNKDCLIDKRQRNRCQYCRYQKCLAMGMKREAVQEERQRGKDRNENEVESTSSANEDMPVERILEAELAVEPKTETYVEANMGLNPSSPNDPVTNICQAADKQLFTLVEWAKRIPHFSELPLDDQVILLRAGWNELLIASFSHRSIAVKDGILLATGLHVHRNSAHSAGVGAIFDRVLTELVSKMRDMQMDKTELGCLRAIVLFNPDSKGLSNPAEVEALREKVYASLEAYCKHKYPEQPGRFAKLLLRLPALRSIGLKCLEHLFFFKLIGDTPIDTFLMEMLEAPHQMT

Turning to `CCCCN(CCCC)CC(O)c1cc(Cl)cc2c1-c1ccc(Cl)cc1/C2=C/c1ccc(Cl)cc1` (stereo unspecified), the Potency result in assay [1], in assay [2], in assay [3], in assay [4], in assay [5] and in [6] was “inactive” throughout. Besides, the Potency result in [8], in assay [10] and in [11] was “inactive” throughout. In addition, the outcome in assay [7], in [9] and in assay [12] was inactive.

Consider `CCCCCC(C)OC(=O)COc1ccc(Cl)c2cccnc12` (stereo unspecified), for which the Potency entry in assay [1], in [2], in assay [3], in assay [13], in assay [5] and in assay [15] was “inactive” throughout. The Potency result in [6] was “inactive”. Further, the Potency in [4] was 34.7 µM (active); in assay [14] it was 11 µM (active).

As for `S=C([S-])NCCNC(=S)[S-].S=C([S-])NCCNC(=S)[S-].[Mn+2].[Zn+2]`, the Potency result in assay [16], in assay [1], in assay [2], in assay [3], in assay [4] and in assay [14] was “inactive” each time. The Potency result in assay [5] is “inactive”.

With `COc1c(C)c2c(c(O)c1C/C=C(\C)CCC(=O)OCCN1CCOCC1)C(=O)OC2`, the Potency entry in assay [17], in assay [1], in [2], in assay [3], in [4] and in assay [18] was “inactive” each time. Moreover, the Potency result in [5], in assay [15] and in [6] was “inactive” throughout.

On to `CCc1ccc(Br)cc1`, for which the Potency result in assay [17], in assay [1], in [2], in [19], in assay [13] and in assay [4] was “inactive” each time. For the same compound, the Potency result in assay [18], in assay [20], in assay [14], in [5], in [15] and in [6] was “inactive” in each case.

For `NC(=S)NC(N)=S`, the Potency entry in assay [17], in assay [1], in assay [2], in [3], in assay [4] and in assay [14] was “inactive” throughout. Further, the Potency result in assay [5] and in assay [15] was “inactive” throughout.

As to `Oc1cc(Cl)cc(Cl)c1Cl`, the Potency result in assay [16], in [1], in assay [2], in assay [3], in assay [4] and in [20] was “inactive” each time. For the same compound, the Potency result in assay [14], in assay [5] and in [6] was “inactive” throughout.

As to `CC(C)(C)CC(C)(C)c1ccc(Nc2ccc(C(C)(C)CC(C)(C)C)cc2)cc1`, the activity change, negative = cytotoxicity in assay [17] was 10.9% [at 5.95 µM]; in assay [14], 2.3% [at 6.97 µM]; in assay [5] it was 0.648% [at 8.39 µM]. In addition, the viability change, negative = cytotoxic in assay [16] was 20.6% [at 6.95 µM]; in assay [4] it was -3.55% [at 6.97 µM]. In addition, the activity, negative = cytotoxic in [1] was -7.48% [at 6.95 µM]. Further, the figures for the activation in [2], in [18] and in assay [6] were -2.77% [at 6.95 µM], 15.6% [at 6.97 µM] and -3.08% [at 8.36 µM], respectively. Moreover, the activity, negative = cytotoxicity in assay [19] is -0.0922% [at 8.39 µM]. In [13], the activity change, negative = inhibition is 1.61% [at 8.39 µM]. Also, the activity, negative = inhibition in [15] was -23.1% [at 8.39 µM].

Take `CCCCCCCCCCCCOCCOCCOCCOCCOCCOCCOCCOCCOCCO`: the values for the Potency in assay [17] and in assay [14] were 29.8 µM (active) and 16.9 µM (active), respectively. Besides, the Potency entry in [1], in assay [2] and in assay [3] was “inactive” in each case.

Consider `O=c1[nH]c(=O)n([C@H]2C[C@H](O)[C@@H](CO)O2)cc1F`, for which the Potency entry in [17], in [16], in [1], in assay [2], in assay [19] and in [13] was “inactive” throughout. Also, the Potency entry in [4], in [18], in [20], in assay [5], in assay [15] and in assay [6] was “inactive” throughout.

As to `CCCCCc1ccc(Cl)cc1`, the Potency entry in assay [1], in [2], in assay [19], in assay [13], in assay [4] and in assay [18] was “inactive” throughout. The Potency entry in assay [20], in assay [14], in [5], in assay [15] and in [6] was “inactive” each time.

Regarding `CN(C)[C@@H](CCOc1cccc2ccccc12)c1ccccc1`, the Potency entry in assay [1], in [2] and in assay [3] was “inactive” in each case. The results for the Potency in assay [14] and in assay [15] were 21.3 µM (active) and 29.8 µM (active), respectively.

The values are drawn from PubChem BioAssay (Tox21).
